From PubChem BioAssay AID1159580 (chemical genetic matrix, 2015)
Where “and” joins values, the source holds several entries; their conditions need not be identical. Equal values may be shown once. About 2,000 (36%) of roughly 5,500 compounds were called active. Inconclusive results (about 18%) are left out. Rule as the data show it: active = normalized growth mostly below about 0.91 (no sharp cut-off); inconclusive = no clear call, values can overlap the other calls; inactive = mostly above about 0.92. This is one part of the list.

Assay: chemical genetic growth profiling, strain panel (AID 1159580);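 also: tested at 20 µM; growth read once vehicle control cultures reached saturation at 30 °C; 1 = growth at the plate median or of vehicle wells; lower values mean less growth of the strain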
Settings: S. cerevisiae deletion strains, growth OD

Measured: normalized growth

COc1cc(C(C)=O)cc(OC)c1O
inactive: locus YAL013W, strain DEP1, active compounds read low 0.991 | locus YAL021C, strain ccr4, active compounds read low 1.04 | locus YAL026C, strain drs2, active compounds read low 1.03 | locus YAL030W, strain snc1, active compounds read low 1.01 | locus YBL061C, strain skt5, active compounds read low 1.03 | locus YBR009C, strain hhf1, active compounds read low 1.04 | locus YBR021W, strain FUR4, active compounds read low 1.01 | locus YBR023C, strain chs3, active compounds read low 1.03 | locus YBR171W, strain sec66, active compounds read low 1.03 | locus YBR229C, strain ROT2, active compounds read low 0.998 | locus YBR231C, strain swc5, active compounds read low 1.02 | locus YBR279W, strain paf1, active compounds read low 1.02 | locus YCL011C, strain gbp2, active compounds read low 1.03 | locus YCL016C, strain dcc1, active compounds read low 1.02 | locus YCL029C, strain bik1, active compounds read low 1 | locus YCL061C, strain MRC1, active compounds read low 1.02 | locus YCL069W, strain vba3, active compounds read low 1.01 | locus YCR088W, strain abp1, active compounds read low 1.02 | locus YDL005C, strain med2, active compounds read low 1.02 | locus YDL035C, strain GPR1, active compounds read low 0.993 | locus YDL040C, strain nat1, active compounds read low 1.01 | locus YDL074C, strain BRE1, active compounds read low 1.04 | locus YDL101C, strain DUN1, active compounds read low 1.01 | locus YDL134C, strain PPH21, active compounds read low 0.991 | locus YDL185W, strain tfp1, active compounds read low 1 | locus YDL192W, strain arf1, active compounds read low 0.99 | locus YDR001C, strain nth1, active compounds read low 1.01 | locus YDR069C, strain doa4, active compounds read low 1.04 | locus YDR101C, strain arx1, active compounds read low 1.01 | locus YDR137W, strain rgp1, active compounds read low 1.08 | locus YDR150W, strain NUM1, active compounds read low 0.978 | locus YDR159W, strain sac3, active compounds read low 1.05 | locus YDR162C, strain NBP2, active compounds read low 0.986 | locus YDR195W, strain ref2 1.05 | locus YDR297W, strain sur2, active compounds read low 1.02 | locus YDR318W, strain mcm21, active compounds read low 0.991 | locus YDR334W, strain swr1, active compounds read low 1.02 | locus YDR335W, strain msn5, active compounds read low 1.02 | locus YDR388W, active compounds read low 0.994 | locus YDR392W, strain spt3, active compounds read low 0.971 | locus YDR502C, strain sam2, active compounds read low 1.01 | locus YEL003W, strain gim4, active compounds read low 1.04 | locus YEL037C, strain rad23, active compounds read low 1.02 | locus YEL061C, strain CIN8 (second series), active compounds read low 1.03 | locus YEL061C, strain CIN8, active compounds read low 0.999 | locus YER015W, strain faa2, active compounds read low 1.02 | locus YER016W, strain bim1, active compounds read low 1.01 | locus YER110C, active compounds read low 1 | locus YER111C, strain swi4, active compounds read low 1.03 | locus YER155C, strain BEM2 (second series), active compounds read low 1.03 | locus YER155C, strain BEM2, active compounds read low 0.994 | locus YER167W, strain BCK2, active compounds read low 0.977 | locus YFR010W, strain ubp6, active compounds read low 1.03 | locus YGL078C, strain dbp3, active compounds read low 0.998 | locus YGL086W, strain mad1, active compounds read low 1.02 | locus YGL167C, strain pmr1, active compounds read low 1.03 | locus YGL173C, strain kem1, active compounds read low 1.04 | locus YGL227W, strain vid30, active compounds read low 1.03 | locus YGL240W, strain doc1, active compounds read low 1.04 | locus YGL248W, strain PDE1, active compounds read low 0.998 | locus YGL253W, strain hxk2, active compounds read low 1.02 | locus YGR135W, strain pre9, active compounds read low 0.994 | locus YGR252W, strain gcn5, active compounds read low 1.02 | locus YHR013C, strain ard1, active compounds read low 1.02 | locus YHR027C, strain rpn1, active compounds read low 1.02 | locus YHR030C, strain SLT2, active compounds read low 1 and 0.985 | locus YHR079C, strain IRE1 (second series), active compounds read low 0.999 | locus YHR079C, strain IRE1, active compounds read low 0.983 | locus YHR094C, strain hxt1, active compounds read low 1 | locus YHR129C, strain ARP1, active compounds read low 1.01 | locus YHR142W, strain chs7, active compounds read low 1.03 | locus YHR200W, strain rpn10, active compounds read low 0.993 | locus YIL066C, strain RNR3, active compounds read low 0.983 | locus YIL073C, strain SPO22, active compounds read low 0.998 | locus YIL125W, strain kgd1, active compounds read low 0.997 | locus YIR030C, strain dcg1, active compounds read low 1.01 | locus YJL092W, strain hpr5, active compounds read low 1.02 | locus YJL095W, strain BCK1 (second series), active compounds read low 1.01 | locus YJL095W, strain BCK1, active compounds read low 1.05 and 0.999 | locus YJL115W, strain asf1, active compounds read low 1.02 | locus YJL129C, strain trk1, active compounds read low 1.05 | locus YJL134W, strain LCB3, active compounds read low 0.993 | locus YJL154C, strain vps35, active compounds read low 1.01 | locus YJL164C, strain tpk1, active compounds read low 1 | locus YJL166W, strain qcr8, active compounds read low 1.04 | locus YJL168C, strain set2, active compounds read low 0.997 | locus YJL187C, strain SWE1 (second series), active compounds read low 1.02 | locus YJL187C, strain SWE1, active compounds read low 1.02 | locus YJR043C, strain POL32, active compounds read low 0.981 | locus YJR066W, strain TOR1, active compounds read low 0.963 | locus YKL009W, strain mrt4, active compounds read low 1.05 | locus YKL068W, active compounds read low 0.993 | locus YKL085W, strain MDH1 (second series), active compounds read low 0.986 | locus YKL085W, strain MDH1, active compounds read low 0.986 | locus YKL160W, strain elf1, active compounds read low 1.03 | locus YKL190W, strain CNB1, active compounds read low 1.01 | locus YKR001C, strain vps1, active compounds read low 0.987 | locus YKR026C, strain gcn3, active compounds read low 0.995 | locus YKR091W, strain srl3, active compounds read low 1.02 | locus YLL001W, strain dnm1, active compounds read low 1.01 | locus YLL026W, active compounds read low 1.02 | locus YLL041C, strain sdh2, active compounds read low 1.02 | locus YLR027C, strain aat2, active compounds read low 1.01 | locus YLR039C, strain RIC1, active compounds read low 1.02 | locus YLR058C, strain SHM2, active compounds read low 0.998 | locus YLR102C, strain apc9, active compounds read low 1 | locus YLR113W, strain HOG1, active compounds read low 0.981 | locus YLR221C, strain rsa3, active compounds read low 1.04 | locus YLR258W, strain gsy2, active compounds read low 1.03 | locus YLR262C, strain YPT6 (second series), active compounds read low 1.07 | locus YLR262C, strain YPT6, active compounds read low 1.07 | locus YLR268W, strain sec22, active compounds read low 1.05 | locus YLR320W, strain mms22, active compounds read low 1.04 | locus YLR330W, strain CHS5, active compounds read low 0.988 | locus YLR342W, strain FKS1 (second series), active compounds read low 1 | locus YLR342W, strain FKS1, active compounds read low 1.02 | locus YLR357W, strain rsc2, active compounds read low 1.06 | locus YLR370C, strain arc18, active compounds read low 1.02 | locus YLR371W, strain rom2, active compounds read low 1.01 | locus YLR384C, strain iki3, active compounds read low 1.01 | locus YLR418C, strain cdc73, active compounds read low 0.967 | locus YML016C, strain PPZ1, active compounds read low 1.01 | locus YML032C, strain rad52, active compounds read low 0.957 | locus YML120C, strain ndi1, active compounds read low 1.03 | locus YML124C, strain tub3, active compounds read low 0.992 | locus YMR058W, strain fet3, active compounds read low 1.02 | locus YMR078C, strain ctf18, active compounds read low 1 | locus YMR125W, strain sto1, active compounds read low 1.04 | locus YMR129W, active compounds read low 1.03 | locus YMR205C, strain PFK2, active compounds read low 1.08 | locus YMR223W, strain ubp8, active compounds read low 0.999 | locus YMR231W, strain pep5, active compounds read low 1.01 | locus YMR307W, strain GAS1, active compounds read low 0.981 | locus YNL067W, strain RPL9B, active compounds read low 1.03 | locus YNL071W, strain lat1, active compounds read low 1.02 | locus YNL183C, strain NPR1, active compounds read low 0.972 | locus YNL209W, strain ssb2, active compounds read low 1.03 | locus YNL233W, strain BNI4, active compounds read low 1.03 | locus YNL248C, strain rpa49, active compounds read low 1.04 | locus YNL250W, strain rad50, active compounds read low 0.988 | locus YNL271C, strain bni1, active compounds read low 0.996 | locus YNL298W, strain CLA4, active compounds read low 1.01 | locus YNL307C, strain MCK1, active compounds read low 1 | locus YNL322C, strain KRE1 (second series), active compounds read low 1.03 | locus YNL322C, strain KRE1, active compounds read low 0.986 | locus YNR049C, strain mso1, active compounds read low 1.02 | locus YNR052C, strain pop2, active compounds read low 0.993 | locus YOL006C, strain TOP1, active compounds read low 1.02 | locus YOL012C, strain htz1 0.701 | locus YOL147C, strain pex11, active compounds read low 0.994 | locus YOR001W, strain rrp6, active compounds read low 1.03 | locus YOR061W, strain CKA2, active compounds read low 0.995 | locus YOR069W, strain VPS5, active compounds read low 0.996 | locus YOR070C, strain gyp1, active compounds read low 1.01 | locus YOR080W, strain dia2, active compounds read low 1.04 | locus YOR083W, strain WHI5, active compounds read low 1.03 | locus YOR106W, strain vam3, active compounds read low 1.07 | locus YOR136W, strain idh2, active compounds read low 1 | locus YOR144C, strain elg1, active compounds read low 0.997 | locus YOR184W, strain ser1, active compounds read low 0.994 | locus YOR231W, strain MKK1, active compounds read low 0.979 | locus YOR265W, strain rbl2, active compounds read low 1.02 | locus YOR270C, strain vph1, active compounds read low 1.1 | locus YOR290C, strain snf2, active compounds read low 0.995 | locus YOR316C, strain cot1, active compounds read low 0.998 | locus YPL051W, strain arl3, active compounds read low 1.02 | locus YPL055C, strain LGE1, active compounds read low 1.01 | locus YPL078C, strain atp4, active compounds read low 1.02 | locus YPL106C, strain sse1, active compounds read low 1.06 | locus YPL240C, strain hsp82, active compounds read low 1.04 | locus YPL256C, strain CLN2, active compounds read low 0.976 | locus YPR119W, strain clb2, active compounds read low 0.991 | locus YPR141C, strain kar3, active compounds read low 0.989 | locus YPR163C, strain tif3, active compounds read low 1 | locus YPR167C, strain met16, active compounds read low 0.989 | strain wtn01, active compounds read low 1.03
